For nine compounds, growth inhibition results are on record in PubChem BioAssay (NCI).

About 79,000 compounds went through this panel and 15% of them were active in at least one assay; those are over-represented in the sample as a whole. Unmarked numbers belong to inactive results. Activity calls are given as the source filed them. Cut-off read from the data, not from the text of the source: active = growth inhibition above about 70%; inactive = the rest.

Test [1] is described as follows: NCI Yeast Anticancer Drug Screen. Data for the rad50 strain (AID 155).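 Note: 0% = growth of vehicle-only cultures of the same strain.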 The settings on record: S. cerevisiae rad50 strain growth inhibition, stronger effect = higher value. The procedure, abridged: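 Compounds were tested on a yeast strain with an engineered DNA damage repair alteration; the reported value is growth inhibition normalised to vehicle treatment.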
Test [2] in a line: NCI Yeast Anticancer Drug Screen. Data for the mec2-1 strain (AID 157). The settings on record: S. cerevisiae mec2-1 strain, stronger effect = higher value. The essentials:
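Using mec2-1 yeast: add compound, measure growth, express inhibition versus vehicle-treated cultures.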

Test [3] can be described thus: NCI Yeast Anticancer Drug Screen. Data for the sgs1 mgt1 strain (AID 161).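 Note: 0% = growth of cultures given vehicle only.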 The settings on record: S. cerevisiae sgs1 mgt1 strain, stronger effect = higher value. The essentials:
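Compounds are added to genetically altered yeast, and growth is compared with cultures given vehicle alone to give percent inhibition.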

Test [4] in a line: NCI Yeast Anticancer Drug Screen. Data for the cln2 rad14 strain (AID 165).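 Note: 0% = growth equal to vehicle treated cultures.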 The following applies: S. cerevisiae cln2 rad14 strain, stronger effect = higher value. The essentials:
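Yeast strain cln2 rad14, bearing defects in cell cycle control and DNA repair, serves as the test system; values reflect growth inhibition compared with vehicle.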

Test [5] is described as follows: NCI Yeast Anticancer Drug Screen. Data for the bub3 strain (AID 167). The settings on record: S. cerevisiae bub3 mutant strain, stronger effect = higher value. The essentials:
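Growth of a checkpoint-deficient yeast mutant is measured after compound exposure. Values represent inhibition relative to vehicle.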

The nature of test [6]: NCI Yeast Anticancer Drug Screen. Data for the mlh1 rad18 strain (AID 175). The settings on record: S. cerevisiae mlh1 rad18 strain growth inhibition, stronger effect = higher value. The essentials: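 Steps: expose repair-defective yeast to compound; measure growth; express inhibition against vehicle-treated controls.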
The mark [7] stands for this setting: at 5.0 µM (retest, dose inferred, filed as 0.5).
The mark [8] stands for this setting: at 50.0 µM (retest, dose inferred, filed as 5.0).

Turning to `c1ccc2c(c1)CCCc1cc3ccccc3nc1-2`, the growth inhibition in test [1] (setting [7]) is 27%; in test [1] (setting [8]) it was 96% (active); in test [1] (at 50.0 µM) it was 84.8% (active); in test [2] (setting [7]) it was -30%; in test [2] (setting [8]), 98% (active); in test [2] (at 50.0 µM) it was 92.8% (active). In addition, the growth inhibition in test [3] (setting [7]) was -1%; in test [3] (setting [8]), 96% (active); in test [3] (at 50.0 µM) it was 93% (active); in test [4] (setting [7]), -12%; in test [4] (setting [8]) it was 96% (active); in test [4] (at 50.0 µM), 92% (active). The growth inhibition in test [5] (setting [7]) was 18%; in test [5] (setting [8]) it was 97% (active); in test [5] (at 50.0 µM), 91.9% (active); in test [6] (setting [7]), -36%; in test [6] (setting [8]) it was 96% (active); in test [6] (at 50.0 µM), 89.7% (active).

For the compound `Cc1cc(C(=O)CBr)c(CN2C(=O)c3ccccc3C2=O)c(=O)n1C`, the growth inhibition in test [1] (setting [7]) is 17%; in test [1] (setting [8]) it was 98% (active); in test [1] (at 50.0 µM) it was 63.3%; in test [2] (setting [7]) it was 49%; in test [2] (setting [8]), 99% (active); in test [2] (at 50.0 µM) it was 12.3%. Besides, the growth inhibition is 25% in test [3] (setting [7]); 99% (active) in test [3] (setting [8]); 74.3% (active) in test [3] (at 50.0 µM); 11% in test [4] (setting [7]); 98% (active) in test [4] (setting [8]); 2% in test [4] (at 50.0 µM). The growth inhibition in test [5] (setting [7]) was 18%; in test [5] (setting [8]), 98% (active); in test [5] (at 50.0 µM) it was 31.2%; in test [6] (setting [7]), 64%; in test [6] (setting [8]), 99% (active); in test [6] (at 50.0 µM), 38%.

In the case of `COc1ccccc1C(=O)N(Cc1ccccc1)c1ccc(Cl)c(C(=O)OC(C)C)c1`, the growth inhibition in test [1] (setting [7]) is 28%; in test [1] (setting [8]), 59%; in test [1] (at 50.0 µM), 15.3%; in test [2] (setting [7]), -7%; in test [2] (setting [8]), 14%; in test [2] (at 50.0 µM), 1.25%. The growth inhibition is 1% in test [3] (setting [7]); 33% in test [3] (setting [8]); -33.3% in test [3] (at 50.0 µM); -6% in test [4] (setting [7]); 14% in test [4] (setting [8]); 10.5% in test [4] (at 50.0 µM). Also, the growth inhibition in test [5] (setting [7]) was -55%; in test [5] (setting [8]), 15%; in test [5] (at 50.0 µM), -8.1%; in test [6] (setting [7]) it was 3%; in test [6] (setting [8]), 31%; in test [6] (at 50.0 µM) it was 19.1%.

Consider `CCCCN(CCCC)CC(O)c1cc(-c2ccc(Cl)cc2)nc2c(-c3ccccc3)cccc12` (configuration not stated), for which the growth inhibition in test [1] (setting [7]) is -1%; in test [1] (setting [8]) it was 30%; in test [1] (at 50.0 µM), 52.8%; in test [2] (setting [7]) it was -5%; in test [2] (setting [8]), 13%; in test [2] (at 50.0 µM), 36.3%. Besides, the growth inhibition in test [3] (setting [7]) is 0%; in test [3] (setting [8]), 54%; in test [3] (at 50.0 µM) it was 80.8% (active); in test [4] (setting [7]) it was -7%; in test [4] (setting [8]), 22%; in test [4] (at 50.0 µM), 13.8%. Moreover, the growth inhibition in test [5] (setting [7]) is -4%; in test [5] (setting [8]) it was 24%; in test [5] (at 50.0 µM) it was 8.15%; in test [6] (setting [7]), 0%; in test [6] (setting [8]) it was 39%; in test [6] (at 50.0 µM), 66.7%.

In the case of `O=C(Nn1c(-c2ccccc2)nc2ccccc2c1=O)c1ccccc1O`, the growth inhibition was -4% in test [1] (setting [7]); 49% in test [1] (setting [8]); 73.4% (active) in test [1] (at 50.0 µM); -14% in test [2] (setting [7]); 51% in test [2] (setting [8]); 64.2% in test [2] (at 50.0 µM). The growth inhibition was 3% in test [3] (setting [7]); 59% in test [3] (setting [8]); 79.5% (active) in test [3] (at 50.0 µM); 9% in test [4] (setting [7]); 59% in test [4] (setting [8]); 77.8% (active) in test [4] (at 50.0 µM). Also, the growth inhibition in test [5] (setting [7]) was -11%; in test [5] (setting [8]), 80% (active); in test [5] (at 50.0 µM) it was 78.2% (active); in test [6] (setting [7]), -1%; in test [6] (setting [8]) it was 79% (active); in test [6] (at 50.0 µM), 69.8%.

Consider `O=C1OC(=O)c2ccc(S)c3cccc1c23`, for which the growth inhibition in test [1] (setting [7]) is -35%; in test [1] (setting [8]), 95% (active); in test [1] (at 50.0 µM) it was 81.8% (active); in test [2] (setting [7]), -25%; in test [2] (setting [8]), 85% (active); in test [2] (at 50.0 µM), 61.2%. For the same compound, the growth inhibition was -53% in test [3] (setting [7]); 86% (active) in test [3] (setting [8]); 38.6% in test [3] (at 50.0 µM); -42% in test [4] (setting [7]); 68% in test [4] (setting [8]); 36.7% in test [4] (at 50.0 µM). Also, the growth inhibition in test [5] (setting [7]) is -32%; in test [5] (setting [8]), 90% (active); in test [5] (at 50.0 µM), 88.8% (active); in test [6] (setting [7]), -80%; in test [6] (setting [8]) it was 95% (active); in test [6] (at 50.0 µM), 76% (active).

As to `CC(=O)OC1CCC2(C)C(CCC3C2CCC2(C)C4CCC32OC(=O)C4CC(=O)O)C1` (configuration not stated), the growth inhibition in test [1] (setting [7]) is 3%; in test [1] (setting [8]), 36%; in test [1] (at 50.0 µM) it was 86.6% (active); in test [2] (setting [7]) it was -32%; in test [2] (setting [8]), 48%; in test [2] (at 50.0 µM) it was 89.5% (active). Also, the growth inhibition in test [3] (setting [7]) is -12%; in test [3] (setting [8]), 13%; in test [3] (at 50.0 µM) it was 89.5% (active); in test [4] (setting [7]), 7%; in test [4] (setting [8]) it was 49%; in test [4] (at 50.0 µM) it was 90.5% (active). The growth inhibition is -2% in test [5] (setting [7]); 49% in test [5] (setting [8]); 73% (active) in test [5] (at 50.0 µM); 10% in test [6] (setting [7]); 65% in test [6] (setting [8]); 93.5% (active) in test [6] (at 50.0 µM).

`O=C1C(Cl)=C(c2ccccc2)C1Cl` (configuration not stated): the growth inhibition in test [1] (setting [7]) was 97% (active); in test [1] (setting [8]) it was 100% (active); in test [1] (at 50.0 µM), 99.2% (active); in test [2] (setting [7]), 98% (active); in test [2] (setting [8]) it was 99% (active); in test [2] (at 50.0 µM), 99.5% (active). The growth inhibition in test [3] (setting [7]) was 99% (active); in test [3] (setting [8]) it was 100% (active); in test [3] (at 50.0 µM), 99.7% (active); in test [4] (setting [7]) it was 98% (active); in test [4] (setting [8]), 99% (active); in test [4] (at 50.0 µM) it was 99.5% (active). Further, the growth inhibition in test [5] (setting [7]) was 96% (active); in test [5] (setting [8]) it was 99% (active); in test [5] (at 50.0 µM), 99.5% (active); in test [6] (setting [7]), 99% (active); in test [6] (setting [8]) it was 99% (active); in test [6] (at 50.0 µM), 99.2% (active).

For `COc1cccc(C2Nc3ccccc3C(=O)N2N2CCOCC2)c1` (configuration not stated), the growth inhibition was 3% in test [1] (setting [7]); -2% in test [1] (setting [8]); 50.9% in test [1] (at 50.0 µM); 1% in test [2] (setting [7]); 6% in test [2] (setting [8]); -7.2% in test [2] (at 50.0 µM). Besides, the growth inhibition in test [3] (setting [7]) is 1%; in test [3] (setting [8]), 0%; in test [3] (at 50.0 µM) it was 32.4%; in test [4] (setting [7]) it was 0%; in test [4] (setting [8]) it was -6%; in test [4] (at 50.0 µM) it was -21.6%. Further, the growth inhibition in test [5] (setting [7]) is -2%; in test [5] (setting [8]), -5%; in test [5] (at 50.0 µM), 7.4%; in test [6] (setting [7]), -2%; in test [6] (setting [8]), -3%; in test [6] (at 50.0 µM) it was -5.05%.
